A short description of test [1]: AP1 Signaling Pathway (AID 357).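 Note: ME-180 reporter cells stimulated with EGF at its EC50 level; % is set by controls: 0 for no effect and ±100 for the full control effect.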 The settings on record: ME-180 AP-1-bla reporter, EGF-induced, beta-lactamase ratio, 5 h. The essentials:
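First, ME-180 AP-1-bla cells were cultured overnight at 37 °C in low-serum Opti-MEM. Next, titrated compounds with EC50 EGF were incubated 5 hours. Finally, CCF4 was added for 2.5 hours and the 460/530 nm ratio recorded.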

Test [2] addresses Cytochrome P450 1A2 (Homo sapiens) (UniProt P05177). Put plainly: p450-cyp1a2 (AID 410; calls by dose curve; note: potency is the fitted concentration of half-maximal effect;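 for activity change, negative = inhibition: -100% = full effect of reference inhibitor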). The note with it: recombinant CYP1A2, luciferin-ME demethylation, luminescence; series mostly up to 25.6 µM. An outline of the steps: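 O-Demethylation of luciferin 6' methyl ether by human CYP1A2 is monitored as luciferase luminescence. Substrate sits at Km (100uM); enzyme is 20nM. Values are scaled to 57 uM furafylline as maximal inhibition.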

A short description of test [3]: NFAT Signaling Pathway (AID 444).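 Note: carbachol stimulus at about its EC50 of 1 µM final; % is set by controls: 0 for no effect and ±100 for the full control effect.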 The note with it: Jurkat NFAT-bla M1, carbachol, beta-lactamase ratio, 5 h. An outline of the steps:
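Read-out: CCF4 FRET ratio (460 nm/530 nm) after 1 h RT dye loading, used for %activity and AC50 from titration series. Cells: Jurkat NFAT-β-lactamase/M1 line, treated with compound plus 1 uM carbachol for 5 h, 37 °C.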

The nature of test [4]: Stat Signaling Pathway (AID 446).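 Note: ME-180 cervical cancer cells given 40 pM IL-6 alongside compound; SIE-controlled beta-lactamase reporter measured as 460/530 nm FRET emission ratio; % is set by controls: 0 for no effect and ±100 for the full control effect.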 The note with it: ME-180 (cervical carcinoma) SIE beta-lactamase reporter, IL-6 stimulated, 5 h. The essentials: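 Overnight-plated ME-180 cells bearing a STAT Inducible Element beta-lactamase reporter; 5 h co-exposure to compound and 40 pM IL-6; values normalized to 300 pM IL-6 and 125 nM JAK inhibitor controls.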
The target of test [5] is Glucocorticoid receptor (Homo sapiens) (UniProt P04150). Put plainly: GR-GFP Redistribution (AID 450;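 active = compounds whose dose series gives a full or clear partial fitted curve of increased nuclear translocation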; note: potency is the fitted concentration of half-maximal effect). The note with it: U2OS GR-GFP nuclear translocation, laser cytometry, 2 h.
Test [6] addresses Mitogen-activated protein kinase 10 (Mus musculus) (UniProt Q61831). The test is described as follows: JNK3 AlphaScreen Assay (AID 530).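 Note: kinase came from lysate of stimulated human HepG2 cells; signal reports phosphorylation of biotinylated GST-cJun 1-79 at Ser73 with 10 µM ATP; % is set by controls: 0 for no effect and ±100 for the full control effect.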 The note with it: JNK3 lysate, c-Jun phosphorylation; series mostly up to 25.6 µM. An outline of the steps:
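qHTS titrations with 15 min compound pre-incubation before adding ATP (10 uM final). Read-out: AlphaScreen of Ser73-phosphorylated biotin-GST-cJun using HepG2 lysate JNK3 activated by IL-1β and TNFα.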
A general note: In Alpha technology, singlet oxygen from a donor bead excites a nearby acceptor bead.

Test [7] in a line: Cell Viability - Jurkat (AID 426;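 active = dose-dependent loss of cell ATP signal giving a full or clear fitted curve, ranked by lower potency value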; note: potency is the fitted concentration of half-maximal effect). The settings on record: qHTS. An outline of the steps:
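Cells of the human T-cell leukemia line Jurkat (E6-1) are seeded at 5000 per well, treated with compound across a concentration range for 40 hours at 37 °C, then lysed with CellTiter-Glo; luminescence reports ATP.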
On the technique in general: In qHTS, concentration-response curves come from the screen itself.

Test [8] can be described thus: Cell Viability - MRC5 (AID 434; calls by dose curve;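 note: potency is the fitted concentration of half-maximal effect; potency reflects cytotoxicity seen as loss of intracellular ATP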). The note with it: MRC5 lung fibroblast viability, qHTS. An outline of the steps:
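AC50 values come from Hill-equation fits of intracellular ATP loss, measured by CellTiter-Glo luminescence. Normal lung fibroblasts (MRC5) had 40 hr compound treatment at 37 C, normalized between DMSO and 100 uM tamoxifen.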

Test [9] is described as follows: Cell Viability - SK-N-SH (AID 435; calls by dose curve;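 note: potency is the fitted concentration of half-maximal effect; compound exposure lasted 40 h at 37 °C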). The settings on record: SK-N-SH neuroblastoma cell viability qHTS. An outline of the steps: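 SK-N-SH neuroblastoma cells (1500/well) treated 40 h at 37 °C in complete medium; viability read as cellular ATP by CellTiter-Glo luminescence. Normalized to DMSO and 100 uM tamoxifen; AC50 from Hill fits of qHTS concentration-response.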

Test [10] is described as follows: Cell Viability - N2a (AID 540; active = well fitted curve in the direction sought with a large enough effect; an effect the other way counts as inactive or inconclusive; note: nearly all actives have a fitted effect of over 45% in size; note: potency is the fitted concentration of half-maximal effect;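 for activity change, negative = cytotoxicity: plate controls were DMSO alone for no effect and tamoxifen control for full effect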). The note with it: N2a mouse neuroblastoma cell viability; activity change, negative = cytotoxicity: at 92.2 µM (top of the series). The essentials: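 Cytotoxicity was scored as loss of cellular ATP in N2a cells, a mouse neuroblastoma line. Compounds are applied in a qHTS concentration series for 40 hr at 37 °C.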
Test [11] is described as follows: Cell Viability - NIH 3T3 (AID 541; active = well fitted curve in the direction sought with a large enough effect; an effect the other way counts as inactive or inconclusive; note: nearly all actives have a fitted effect of over 25% in size; note: potency is the fitted concentration of half-maximal effect;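 for activity change, negative = cytotoxicity: plate controls were DMSO alone for no effect and tamoxifen positive control for full effect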). The note with it: NIH 3T3 cell viability, qHTS; activity change, negative = cytotoxicity: at 92.2 µM (top of the series). The essentials:
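Cells seeded at 1000/well, rested 5 hr at 37 °C, then dosed and incubated 40 hr at 37 °C. CellTiter-Glo added, 20 min room temperature, luminescence read. AC50 by Hill fit.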

Test [12] in a line: Cell Viability - HUV-EC-C (AID 542; active = well fitted curve in the direction sought with a large enough effect; an effect the other way counts as inactive or inconclusive; note: nearly all actives have a fitted effect of over 35% in size; note: potency is the fitted concentration of half-maximal effect). The settings on record: HUV-EC-C endothelial cell viability, qHTS; series mostly up to 92.2 µM. The essentials:
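Cells were seeded at 1000 per well and incubated 5 hr at 37 °C before compound addition. After 40 hr at 37 °C, CellTiter-Glo reagent was added for 20 min and luminescence read. AC50 values came from Hill-equation modelling.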

A short description of test [13]: Cell Viability - SH-SY5Y (AID 544; active = well fitted curve in the direction sought with a large enough effect; an effect the other way counts as inactive or inconclusive; note: nearly all actives have a fitted effect of over 55% in size; note: potency is the fitted concentration of half-maximal effect;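 for viability change, negative = cytotoxic: 0% = DMSO alone and -100% = 100 µM tamoxifen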). The settings on record: SH-SY5Y neuroblastoma cell viability; viability change, negative = cytotoxic: at 92.2 µM (top of the series). An outline of the steps: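 Cells were plated at 1500 per well and allowed 5 hr at 37 °C. Compounds were added across a concentration range and incubated 40 hr at 37 °C. CellTiter-Glo was added for 20 min at room temperature before luminescence reading.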

The nature of test [14]: Cell Viability - Renal Proximal Tubule (AID 545; active = well fitted curve in the direction sought with a large enough effect; an effect the other way counts as inactive or inconclusive;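 note: 0% = DMSO only and -100% = 100 µM tamoxifen; nearly all actives have a fitted effect of over 40% in size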). The note with it: renal proximal tubule cells viability, primary cells of rat origin; activity change, negative = cytotoxicity: at 91.7 µM (top of the series). The essentials:
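Rat renal proximal tubule primary cells, 1000/well, exposed to compounds for 40 hr at 37 °C in complete medium; cellular ATP read by CellTiter-Glo luminescence. AC50 from concentration-response fitted with standard Hill equation.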

For test [15], the target named is Lysosomal acid glucosylceramidase (Homo sapiens) (UniProt P04062). Put plainly: Glucocerebrosidase-p2 (AID 348; in the data active = potency below about 10 µM; note: potency is the fitted concentration of half-maximal effect). The note with it: purified GBA, blue fluorogenic substrate, 40 min. An outline of the steps:
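Normal human glucocerebrosidase (0.2 nM) with blue fluorogenic substrate (80 uM final) in citrate/phosphate pH 5.9 with 10mM sodium taurocholate, 0.01% tween-20; 40 min RT, NaOH/glycine stop; fluorescence Ex 365/Em 440; AC50 from a titration from 0.6 nM upwards.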

Test [16] can be described thus: Cell Viability - H-4-II-E (AID 543; active = well fitted curve in the direction sought with a large enough effect; an effect the other way counts as inactive or inconclusive; note: potency is the fitted concentration of half-maximal effect; nearly all actives have a fitted effect of over 35% in size). The note with it: H-4-II-E rat hepatoma viability; series mostly up to 92.2 µM. An outline of the steps:
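Cells seeded at 1500 per well and rested 5 hr; compounds added; 40 hr incubation at 37 °C; CellTiter-Glo added, 20 min at room temperature; luminescence read. Hill-equation fits gave AC50.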

Test [17] can be described thus: Cell Viability - BJ (AID 421; calls by dose curve;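 note: potency is the fitted concentration of half-maximal effect; cells exposed to compound for 40 hours at 37 °C before readout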). The note with it: BJ fibroblast viability, qHTS. The essentials:
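Quantitative HTS: ATP depletion in BJ cells after 40 hr compound exposure in complete culture medium, detected with CellTiter-Glo; AC50 from standard Hill fits.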

The nature of test [18]: Cell Viability - HepG2 (AID 433; calls by dose curve;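 note: potency is the fitted concentration of half-maximal effect; potency for ATP loss meaning cytotoxicity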). The note with it: qHTS. The essentials: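 HepG2 cells, 1500 per well, treated 40 hr at 37 °C in complete medium; viability from intracellular ATP by CellTiter-Glo luminescence. Normalized to DMSO and 100 uM tamoxifen; AC50 from Hill fit of qHTS concentration-response.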
For test [19], the target named is Glucocorticoid receptor (Homo sapiens) (UniProt P04150). The test is described as follows: GR-EFC Redistribution (AID 451; calls by dose curve; note: potency is the fitted concentration of half-maximal effect). The settings on record: CHO-K1 GR-EFC translocation, beta-gal luminescence, 2 h. An outline of the steps:
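Translocation of GR-ED fusion to nuclear EA restores b-gal, read by luminescence after 1 h room-temperature detection. Engineered CHO-K1 biosensor cells, 1,000/well, exposed 2 h at 37 C to titrations up to 46 uM final.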

“And” between values parts separate entries of the source, which are not always exact repeats. Equal values may be shown once. A number with no mark means an inactive call. Inconclusive results are not listed. The source made the active and inactive calls. Unless noted, calls come from the whole dose curve; as a rule, active = well fitted curve in either direction with a large enough effect (not every such curve was filed as active); inconclusive = small, poorly fitted or top-dose-only effect, or another doubt; inactive = flat fitted curve, though single readings scatter.

Cytochrome P450 1A2 (Homo sapiens), sequence (P05177 whole entry, looked up): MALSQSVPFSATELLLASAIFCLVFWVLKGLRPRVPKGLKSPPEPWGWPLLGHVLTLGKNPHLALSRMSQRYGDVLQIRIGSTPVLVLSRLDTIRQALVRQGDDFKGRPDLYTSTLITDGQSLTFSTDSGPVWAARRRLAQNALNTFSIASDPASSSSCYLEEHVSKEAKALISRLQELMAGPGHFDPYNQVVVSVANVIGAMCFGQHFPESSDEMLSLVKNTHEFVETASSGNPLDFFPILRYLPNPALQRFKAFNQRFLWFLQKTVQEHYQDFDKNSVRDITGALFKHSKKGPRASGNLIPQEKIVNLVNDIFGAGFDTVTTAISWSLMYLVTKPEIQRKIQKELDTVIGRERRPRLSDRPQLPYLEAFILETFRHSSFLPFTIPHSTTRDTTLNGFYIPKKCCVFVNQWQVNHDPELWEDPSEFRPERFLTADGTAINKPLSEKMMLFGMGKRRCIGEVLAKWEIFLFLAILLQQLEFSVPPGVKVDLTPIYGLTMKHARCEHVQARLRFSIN
Glucocorticoid receptor (Homo sapiens), sequence (P04150 whole entry, looked up, the tested form may be a part): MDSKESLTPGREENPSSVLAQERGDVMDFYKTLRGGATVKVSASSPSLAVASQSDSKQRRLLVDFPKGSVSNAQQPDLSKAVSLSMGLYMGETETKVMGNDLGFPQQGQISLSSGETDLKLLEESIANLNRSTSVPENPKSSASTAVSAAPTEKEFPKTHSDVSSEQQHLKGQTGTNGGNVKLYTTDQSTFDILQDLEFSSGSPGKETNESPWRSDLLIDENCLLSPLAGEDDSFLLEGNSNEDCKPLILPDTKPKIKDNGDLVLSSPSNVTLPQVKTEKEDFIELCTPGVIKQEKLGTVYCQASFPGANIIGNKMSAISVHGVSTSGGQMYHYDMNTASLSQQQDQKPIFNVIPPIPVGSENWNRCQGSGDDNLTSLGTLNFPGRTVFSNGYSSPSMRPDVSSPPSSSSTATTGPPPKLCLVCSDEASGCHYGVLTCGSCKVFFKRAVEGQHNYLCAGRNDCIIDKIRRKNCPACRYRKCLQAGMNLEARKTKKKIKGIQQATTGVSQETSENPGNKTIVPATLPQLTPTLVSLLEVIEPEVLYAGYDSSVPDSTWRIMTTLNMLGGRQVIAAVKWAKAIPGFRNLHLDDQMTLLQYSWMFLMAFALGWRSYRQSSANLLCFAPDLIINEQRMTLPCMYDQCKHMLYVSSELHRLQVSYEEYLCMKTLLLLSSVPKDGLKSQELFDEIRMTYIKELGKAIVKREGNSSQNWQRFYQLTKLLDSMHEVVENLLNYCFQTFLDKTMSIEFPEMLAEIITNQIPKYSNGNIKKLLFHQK
Lysosomal acid glucosylceramidase (Homo sapiens), sequence (P04062 whole entry, looked up): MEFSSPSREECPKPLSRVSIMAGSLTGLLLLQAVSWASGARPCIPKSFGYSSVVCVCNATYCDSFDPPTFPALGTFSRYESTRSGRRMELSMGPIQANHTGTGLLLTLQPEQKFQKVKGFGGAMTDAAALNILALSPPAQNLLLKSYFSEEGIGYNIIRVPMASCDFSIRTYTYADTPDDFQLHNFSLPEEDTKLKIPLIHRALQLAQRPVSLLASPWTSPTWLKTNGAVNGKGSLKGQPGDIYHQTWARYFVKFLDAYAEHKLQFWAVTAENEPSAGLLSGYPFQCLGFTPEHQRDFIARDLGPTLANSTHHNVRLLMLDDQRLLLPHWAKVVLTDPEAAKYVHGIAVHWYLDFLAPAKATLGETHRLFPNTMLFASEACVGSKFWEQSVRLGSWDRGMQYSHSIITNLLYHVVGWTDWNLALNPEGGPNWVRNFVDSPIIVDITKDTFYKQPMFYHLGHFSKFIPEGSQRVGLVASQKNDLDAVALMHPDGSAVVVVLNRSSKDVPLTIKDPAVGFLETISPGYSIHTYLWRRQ

On to `CNCCC=C1c2ccccc2CCc2ccccc21`, for which the activity change, negative = inhibition in test [1] (at 7.69 µM (top of the series)) was -6.8%; in test [1] (at 17.2 µM (top of the series)) it was 15.1% and 18.2%; in test [1] (at 38 µM (top of the series)), 16.2%; in test [3] (at 7.69 µM (top of the series)), -80.1% (active); in [3] (at 17.2 µM (top of the series)) it was -86.8% (active). Besides, the Potency is 25.1 µM (active) in test [2]; > 46 µM and > 20.6 µM in test [5]. In addition, the activity, negative = inhibition in test [4] (at 7.69 µM (top of the series)) is -5.09%; in test [4] (at 17.2 µM (top of the series)), -1.99% and -5.78%; in test [4] (at 38 µM (top of the series)) it was -27.8%. In addition, in test [6], the result was inactive.

With `C[C@H]1[C@H](NC(=O)/C(=N/OC(C)(C)C(=O)O)c2csc(N)n2)C(=O)N1S(=O)(=O)O` (stereo in doubt), the activity change, negative = inhibition in [1] (at 17.2 µM (top of the series)) was 1.44%; in test [3] (at 17.2 µM (top of the series)), 3.56%. Further, the Potency entry in test [2] was “inactive”. Further, the activity, negative = inhibition in test [4] (at 17.2 µM (top of the series)) was 8.78%. In addition, in test [5], the Potency is over 20.6 µM. Moreover, the call in test [6] was inactive.

Take `CCN(CC)C(=O)N1CCN(C)CC1`: the activity change, negative = inhibition is 1.31% in test [1] (at 17.2 µM (top of the series)) and -7.87% in [3] (at 17.2 µM (top of the series)). In addition, the Potency entry in test [2] is “inactive”. For the same compound, the activity, negative = inhibition in [4] (at 17.2 µM (top of the series)) was 3.22%. Besides, the Potency in [5] is over 20.6 µM. Moreover, the call in test [6] was inactive.

Consider `C=C(CC)C(=O)c1ccc(OCC(=O)O)c(Cl)c1Cl`, for which the activity change, negative = inhibition in [1] (at 17.2 µM (top of the series)) is -11.1% and -7.79%; in [3] (at 17.2 µM (top of the series)), -133% (active). Besides, the Potency result in test [2] and in [12] was “inactive” in each case. In addition, the Potency is 9.25 µM (active) in test [7], over 92 µM in [8], 45.3 µM (active) in test [9] and over 20.6 µM in test [5]. Also, in test [4] (at 17.2 µM (top of the series)), the activity, negative = inhibition is -17.9%. For the same compound, in test [6], the compound was called inactive. The activity change, negative = cytotoxicity in test [10] is -112% (active); in test [11], -86.1% (active); in test [14], -86.3% (active). Further, the viability change, negative = cytotoxic in [13] was -99.4% (active).

`Oc1ccc(Cl)cc1Sc1cc(Cl)ccc1O`: the Potency in test [15] was over 11.4 µM; in test [2] it was 3.98 µM (active); in test [7], 56.7 µM (active); in test [5] it was over 46 µM; in [10], 31.6 µM (active); in [11] it was 31.6 µM (active). Besides, the values for the Potency in test [12] and in [16] were 31.6 µM (active) and 39.8 µM (active), respectively. Also, in [1] (at 7.69 µM (top of the series)), the activity change, negative = inhibition is -7.34%. Moreover, in test [6], the call was inactive.

With `Oc1ccc(O)cc1`, the activity change, negative = inhibition is -22.8% in [1] (at 38 µM (top of the series)) and -5.74% in test [3] (at 38 µM (top of the series)). Also, the Potency result in [2] is “inactive”. Also, the Potency in test [17] is over 92 µM; in test [7] it was 4.41 µM (active); in test [18] it was over 92 µM; in test [8] it was over 92 µM; in [5], over 46 µM; in [19], over 46 µM. The Potency was 20 µM (active) in test [10]; 20 µM (active) in test [11]; 39.8 µM (active) in test [12]; 79.4 µM (active) in [16]; 3.16 µM (active) in [13]. Further, the activity, negative = inhibition in [4] (at 38 µM (top of the series)) is 3.99%. Moreover, the compound was classed as inactive in test [6].
